# Rows were chosen to be rich in hits. Some 3.8% of all compounds tested hit in one or more screens of this group.
# Calb biofilm kill = kills Candida albicans biofilms | actives 0.14% (n = 85,000) | AID 834 | C. albicans biofilm + clotrimazole, Alamar Blue | inhibition, % at 6 µM;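 active means inhibition above 20%; inactive means inhibition below 20%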;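 further: preformed 24 hr biofilms exposed to compound for 48 hr; 0% = biofilm without compound and 100% = blank killed by clotrimazole plus chlorhexidine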
# MT1-MMP txn act = activates MT1-MMP transcription. HT1080 MT1-MMP promoter luciferase reporter, luminescence, overnight; stronger effect = higher value. activation factor at 10 µM. actives 0.16% (n = 86,000). AID 750;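 active means activation factor of at least 2 for MT1-MMP transcription at 10 µM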
# ERa coact inh = ER-alpha (human) coactivator binding inhibition; P03372; inhibition, % at 25.6 µM; TR-FRET ER-alpha LBD / SRC-1 peptide, estradiol-bound; actives 1.7% (n = 86,000); in the data active means inhibition above about 50%;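 further: 0% = receptor plus peptide control and 100% = peptide only without receptor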
# Target sequence (P03372 whole entry, looked up, the tested form may be a part): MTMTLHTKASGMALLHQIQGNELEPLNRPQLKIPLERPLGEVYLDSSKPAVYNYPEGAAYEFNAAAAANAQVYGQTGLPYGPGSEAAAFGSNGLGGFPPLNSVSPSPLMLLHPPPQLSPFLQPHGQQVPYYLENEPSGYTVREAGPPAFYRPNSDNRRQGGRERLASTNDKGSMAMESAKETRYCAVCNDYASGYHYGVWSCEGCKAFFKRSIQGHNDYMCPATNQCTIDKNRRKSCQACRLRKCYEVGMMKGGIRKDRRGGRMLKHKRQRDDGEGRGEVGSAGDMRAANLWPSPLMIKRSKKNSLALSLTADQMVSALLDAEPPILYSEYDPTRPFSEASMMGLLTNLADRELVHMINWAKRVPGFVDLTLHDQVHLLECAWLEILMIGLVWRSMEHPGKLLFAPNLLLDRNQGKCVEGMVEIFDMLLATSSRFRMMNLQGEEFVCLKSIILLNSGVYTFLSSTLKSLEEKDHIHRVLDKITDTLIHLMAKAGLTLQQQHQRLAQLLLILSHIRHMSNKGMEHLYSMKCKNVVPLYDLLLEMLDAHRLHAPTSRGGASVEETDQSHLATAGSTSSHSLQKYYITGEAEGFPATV
# ERb SRC1 inh = ER-beta (human) coactivator binding inhibition; Q92731; TR-FRET ER-beta LBD / SRC1-Cy5 peptide binding; receptor agonist-loaded with 1 µM estradiol; inhibition, % at 25.6 µM; actives 1.3% (n = 86,000);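 active means compounds whose percent inhibition of the receptor-coactivator binding signal exceeds about 50% in the single-dose screen, limit read from the data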;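 further: 0% = receptor plus peptide wells without compound and 100% = peptide-only wells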
# Smad3 inh = inhibitors of human Smad3 transcription factor binding | P84022 | TR-FRET Smad3/Dy647-FoxH1 peptide binding, europium anti-His | inhibition, % at 25 µM | actives 0.29% (n = 88,000) | AID 630;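 active means compounds that reduce the energy-transfer binding signal between the protein and its labelled peptide by more than half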;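 further: 0% = Smad3 plus labelled peptide maximal FRET and 100% = peptide-only background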
# ERa coact pot = ER-alpha (human) coactivator binding potentiation. P03372. TR-FRET ERalpha-LBD/SRC-Cy5 coactivator binding, 2 h; 100 = basal binding, no effect. coactivator binding (% of control), % at 25.6 µM. actives 1.3% (n = 86,000). AID 639; in the data active means activity above about 200%;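 further: binding measured in presence of low estradiol as agonist stimulus; 0% = peptide alone without receptor and 100% = receptor with peptide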
# Starred values were filed as active, the others as inactive; x = no result given; [ ] = another dose, or the depositor's remark.
SMILES,Calb biofilm kill,MT1-MMP txn act,ERa coact inh,ERb SRC1 inh,Smad3 inh,ERa coact pot
O=C(CSc1nc(Nc2ccccc2)nc(N2CCOCC2)n1)N1CCc2ccccc21,2,1,19,4,2,209*
N#CC(C(=O)Nc1cccc(Cl)c1)=C1Nc2ccccc2N1,3,x,-13,-7,0,105
CCOc1cccc2cc(C(=O)Nc3cc(C)on3)c(=O)oc12,3,1.1,33,29,-55,468*[fluorescence artefact?]
CN1CCN(Cc2nc3cccc4c3c([n+]2[O-])-c2ccccc2-4)CC1,x,x,x,x,6,x
O=C(Cn1nc(-c2ccc(Cl)cc2)ccc1=O)NCCCN1CCN(Cc2ccccc2)CC1,1,0.9,3,1,6,108
Cc1nc2c(c(=O)n1CCC1=CCCCC1)c1nc3ccccc3nc1n2/N=C/c1ccco1,5,1.3,79*[fluorescence artefact?],55*,3,105
Cc1cc(C)c2nc3c(c([C@H](O)[C@@H]4CCCCN4)c2c1)CC/C3=C\c1ccc(Cl)cc1,x,x,x,x,12,x
Cc1nc2ccc3nc(NC(=O)c4ccc5c(c4)OCCO5)sc3c2s1,5,1.3,62*[fluorescence artefact?],44,-30,418*[fluorescence artefact?]
CC1=C(SCCC#N)S/C(=C2\SC(C)=C(SCCC#N)S2)S1,11,1,81*,53*,4,43
COCCN(CCOC)C(=O)c1sc2nc(-c3ccccc3)cn2c1C,4,0.9,-7,1,7,103
CCCN(CCC)S(=O)(=O)c1ccc(NC(=O)Cc2cccs2)cc1,2,1.4,63*,48,5,79
Cc1nn(CC(=O)Nc2ccc3c(c2)oc2ccccc23)c(=O)c2ccccc12,8,1,81*[fluorescence artefact?],51*[fluorescence artefact?],-53,106
N#Cc1c(-c2ccc(Br)cc2)nc2n(c1=O)CCCS2,3,1,10,17,-4,239*
CCOc1[nH]c(/N=C/c2ccco2)c(C#N)c1C#N,7,1,35,60*,10,72
N=C1C(c2nc3ccccc3[nH]2)=C(O)CN1c1ccc(CC(=O)O)cc1,-1,0.9,25,58*,-10,52
COc1cc(NC(=O)CN2CC(c3ccccc3)CC2=O)cc(OC)c1 (configuration not stated),20*,1.1,-4,-9,4,83
CN(Cc1cccc2ccccc12)Cc1cccc2ccccc12,x,x,x,x,10,x
C/C(N[O-])=C(\C)[N+]([O-])=[Co].C/C(N[O-])=C(\C)[N+]([O-])=[Co].CC(=N\[O-])/C(C)=N/[O-].CC(=N\[O-])/C(C)=N/[O-].[CH3-].[CH3-],x,x,x,x,10,x
C/C=C/COC(=O)c1[nH]c2c(c1C)C(=O)CC(c1ccco1)C2 (configuration not stated),7,0.3,59*,55*,-3,81
O=C(O)[C@H]1CCCN1,x,x,x,x,-3,x
CC(C)(C)CC(C)(C)c1cc(O)c(O)c(CN2CCCCC2)c1,x,x,x,x,93*,x
C[C@@H](CNC(N)=O)NC(N)=O,x,x,x,x,-19,x
COC(=O)c1ccc(C(NC(=O)c2ccco2)[C@]2(C)C[C@H]2C2CCCCC2)cc1 (some centres not stated),x,1.1,x,x,x,x
Cc1cccn2c(=O)c3cc(C#N)c(=O)n(Cc4cccnc4)c3nc12,-2,1.1,-4,-4,0,122
CCOc1ccc(Nc2oc(-c3ccccc3Cl)nc2C#N)cc1,0,1.1,71*,31,15,23
SMILES,Calb biofilm kill,MT1-MMP txn act,ERa coact inh,ERb SRC1 inh,Smad3 inh,ERa coact pot
Cc1n[nH]c(C)c1CCc1nc2c3ccccc3nc(SCC(=O)Nc3ccccc3F)n2n1,-2,x,73*[fluorescence artefact?],59*[fluorescence artefact?],7,181
c1ccc(-c2nc3c4ccccc4nc(N4CCN(c5ccccn5)CC4)n3n2)cc1,11,1.2,15,-1,0,215*[fluorescence artefact?]
CCOc1ccc(C2=Nn3c(nnc3-c3cccnc3)SC2)cc1,5,1.1,16,25,0,93
CC1=NN(C(=O)Cc2ccc([N+](=O)[O-])cc2)C(O)(c2ccccc2)C1 (configuration not stated),0,1,-1,0,-21,106
CCOC(=O)c1ccc(-n2c(C)nc3c(cnn3-c3ccccc3Cl)c2=O)cc1,4,1.1,-2,-8,9,104
c1cncc(-c2nc3ccccc3o2)c1,-5,1.6,-3,12,10,99

# Screening results as filed in PubChem BioAssay.
